Test results published in PubChem BioAssay (NCI).
The panel holds about 83,000 compounds, 20% with a hit somewhere; the sample as a whole holds those more often.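 For each line, cells grew in 96-well plates with the test compound present at a single concentration for 48 hours.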 Calls of active or inactive are those of the source. Rule for the calls: active = growth percent below 10; inactive = the rest.

Assays:
Experiment in all cases: NCI-60 one-dose screen, 48 h (100 = growth as untreated, 0 = no growth, -100 = all killed)
Conditions in all cases: 10 µM unless noted
[1] = test system: SR leukemia
[2] = test system: RPMI-8226 leukemia
[3] = test system: OVCAR-8 ovarian
[4] = test system: OVCAR-5 ovarian
[5] = test system: OVCAR-4 ovarian
[6] = test system: SK-OV-3 ovarian
[7] = test system: IGROV1 ovarian
[8] = test system: HS 578T breast
[9] = test system: NCI/ADR-RES ovarian
[10] = test system: T-47D breast
[11] = test system: BT-549 breast
[12] = test system: MDA-MB-435 melanoma
[13] = test system: SW-620 colon
[14] = test system: MCF7 breast
[15] = test system: HCT-116 colon
[16] = test system: HCC-2998 colon
[17] = test system: KM12 colon

Measured: growth

CC[C@]1(O)C[C@@H]2CN(Cc3c([nH]c4ccccc34)[C@@](C(=O)OC)(c3cc4c(cc3OC)N(C)[C@H]3[C@@](O)(C(=O)OC)[C@H](OC(C)=O)[C@]5(CC)[C@@H]6C[C@@H]6CN6CC[C@]43[C@@H]65)C2)C1
inactive: [2] 48.8% | [3] 11.9% | [4] 51% | [5] 34.9% | [6] 15.2% | [7] 37.2% | [8] 16.8% | [9] 93.8% | [10] 83.3% | [13] 20.6% | [14] 14.8%
active: [1] 2.3% | [11] -23.1% | [12] -40% | [15] 2.43% | [16] 7.42% | [17] -9.75%

Cc1cccc(NC(=O)c2sc3nc4c(cc3c2N)CCCC4)c1
active: [12] -22.9%
inactive: [1] 17.3% | [2] 12.7% | [3] 52.1% | [4] 64.9% | [5] 71.7% | [6] 44% | [7] 54.6% | [8] 59.5% | [9] 11.1% | [10] 53.5% | [11] 50.8% | [13] 36% | [14] 11.3% | [15] 22.3% | [16] 70.6% | [17] 22.9%

COc1ccc(/C=C2\C(=O)N(C(=O)c3csc(NC(C)=O)n3)N=C2C)cc1
inactive: [1] 82.2% | [2] 98.4% | [3] 96% | [4] 110% | [5] 109% | [6] 100% | [7] 95.9% | [8] 111% | [9] 105% | [10] 99.2% | [11] 95.9% | [12] 106% | [13] 106% | [14] 88.4% | [15] 98.2% | [16] 103% | [17] 102%

CCCCCc1c(C)[nH]c(/C=c2\[nH]/c(=C3/C=c4ccccc4=N3)cc2OC)c1C
active: [1] -20.3% | [2] -49.5% | [3] -41.9% | [4] -7.96% | [5] 4.16% | [6] -17.2% | [7] -4.01% | [8] -37.1% | [9] -20.6% | [10] -6.71% | [11] -35.2% | [12] -53.6% | [14] -54.5% | [15] -97.2% | [16] -11.4% | [17] -21.7%

Nc1c(C(=O)Nc2ccccc2)sc2nc3c(cc12)CCC3
active: [12] -1%
inactive: [1] 39.6% | [2] 83.4% | [3] 88.2% | [4] 99.4% | [5] 78.9% | [6] 95.5% | [7] 90.2% | [8] 92.8% | [9] 66.6% | [10] 101% | [11] 81.7% | [13] 53.1% | [14] 51.8% | [15] 66.6% | [16] 89.4% | [17] 52.8%

COc1cc(C2C=C(C)N=C3SC=CN32)cc(OC)c1OC (stereo unspecified)
inactive: [1] 106% | [2] 113% | [3] 103% | [4] 109% | [5] 108% | [6] 112% | [7] 111% | [8] 103% | [9] 110% | [10] 98.8% | [11] 106% | [12] 98.6% | [13] 111% | [14] 93.3% | [15] 101% | [16] 106% | [17] 111%

COc1cc(CCn2nnc3c(NCCCCO)ncnc32)cc(OC)c1
inactive: [1] 96.4% | [2] 95.7% | [3] 101% | [4] 121% | [5] 99.2% | [6] 111% | [7] 109% | [8] 101% | [9] 104% | [12] 97.9% | [13] 97.9% | [14] 99.6% | [15] 97.7% | [16] 102% | [17] 103%

Cc1ccc(Oc2nc3ccccc3cc2-c2nnc(Cn3c(COc4ccccc4)nc4ccccc43)o2)cc1
active: [1] -7.62% | [2] -4.32% | [15] -2.01%
inactive: [3] 25.5% | [4] 87.7% | [5] 53.9% | [6] 77.3% | [7] 37.8% | [8] 72.4% | [9] 34.6% | [10] 48.9% | [11] 14.7% | [12] 50.8% | [13] 18.1% | [14] 11.6% | [16] 64.5% | [17] 16.7%

COc1cc(C(=O)OCCCCCCCCCCC[P+](c2ccccc2)(c2ccccc2)c2ccccc2)ccc1O
active: [1] -58.7% | [2] -9.32% | [3] -62% | [5] -11.2% | [6] -1.8% | [8] -13.3% | [10] -43.1% | [11] -60.8% | [12] -46.7% | [13] -0.568% | [14] -40.8% | [15] -33.6% | [17] -80.6%
inactive: [4] 22.6% | [7] 11.6% | [9] 50.6% | [16] 19.3%

CCC1=C[C@@H]2CN(C1)Cc1c([nH]c3ccccc13)[C@@](C(=O)OC)(c1cc3c(cc1OC)N(C=O)[C@H]1[C@@](O)(C(=O)OC)[C@H](OC(C)=O)[C@]4(CC)[C@@H]5C[C@@H]5CN5CC[C@]31[C@@H]54)C2
active: [1] 9.37% | [2] -6.79% | [3] 8.45% | [6] 5.16% | [9] -28.8% | [12] -57.1% | [15] 7.99% | [16] -13% | [17] 8.8%
inactive: [4] 44.2% | [5] 47% | [7] 30.8% | [8] 26.3% | [10] 97.5% | [11] 47.9% | [13] 26.3% | [14] 10.9%

COc1ccc(C2=NN(c3ccc(S(N)(=O)=O)cc3)C(c3cn(-c4ccccc4)nc3-c3ccc(Cl)cc3)C2)cc1 (stereo unspecified)
inactive: [1] 77.9% | [2] 78% | [3] 91.1% | [4] 114% | [5] 107% | [6] 97.7% | [7] 105% | [8] 109% | [9] 90.1% | [10] 67.1% | [12] 79.3% | [13] 101% | [14] 66.7% | [15] 74.5% | [16] 98.2% | [17] 88.6%

COC1=CC(c2ccc[nH]2)=N/C1=C\c1[nH]c(C)c(C(=O)CCC(=O)Oc2ccc3c(c2)CCC2C3CC[C@]3(C)[C@@H](O)CC[C@@H]23)c1C (stereo partly specified)
inactive: [4] 27.7% | [5] 43.1% | [6] 51.1% | [7] 16.8% | [8] 20.4% | [10] 20.5% | [11] 27% | [12] 11.9% | [14] 13.6%
active: [1] -17.6% | [2] -12.2% | [3] -3.79% | [9] 8.32% | [13] -51.1% | [15] -84.2% | [16] 9.51% | [17] 3.48%

COc1cc(OC)c(C(=O)/C=C/c2ccc(C(F)(F)F)cc2)c(OC)c1
active: [11] -3.68% | [13] 9.97%
inactive: [1] 31.6% | [2] 25.3% | [3] 40.3% | [4] 105% | [5] 56.5% | [6] 75.4% | [7] 52.1% | [8] 66.2% | [9] 46.9% | [10] 26.6% | [12] 23.8% | [14] 19.7% | [15] 20.4% | [16] 85% | [17] 36.6%

COc1cc(Cn2c(SCC(=O)Nc3ccc(Cl)cc3)nc3ccccc3c2=O)cc(OC)c1OC
inactive: [1] 46.9% | [2] 28.6% | [3] 62.9% | [4] 82.2% | [5] 53.4% | [6] 68.2% | [7] 41.6% | [9] 51.9% | [10] 45.2% | [11] 75.1% | [12] 69.8% | [13] 77.7% | [14] 77.2% | [15] 35.6% | [16] 93.2% | [17] 79.4%
active: [8] 7.73%

CCCCCCCCCN1C(=O)/C(=c2\sc3n(c2=O)C2C(NN=3)N(CC)C(=O)N2CC)c2ccccc21 (stereo unspecified)
active: [1] 5.57% | [12] -9.54% | [15] 5.86% | [17] 9.43%
inactive: [2] 80.4% | [3] 36.7% | [4] 80.8% | [5] 13.2% | [6] 93.7% | [7] 54.1% | [8] 26.7% | [9] 46.9% | [11] 82.2% | [13] 30.5% | [14] 27.9% | [16] 102%

CCC1CCc2nc3sc(C(=O)Nc4cccc(C)c4)c(N)c3cc2C1 (stereo unspecified)
inactive: [1] 11% | [2] 56.5% | [3] 94.2% | [4] 105% | [5] 85% | [6] 96.9% | [7] 95.8% | [8] 87.7% | [9] 76% | [10] 96.9% | [11] 86.1% | [13] 53.2% | [14] 18.7% | [15] 83.8% | [16] 100% | [17] 48.5%
active: [12] -15.9%

Cc1cccc(-n2c(C)nc3ccc(NC(=O)NCCCl)cc3c2=O)c1
inactive: [1] 95.9% | [2] 97.6% | [3] 107% | [4] 107% | [5] 107% | [6] 102% | [7] 102% | [8] 99.4% | [9] 95.5% | [10] 103% | [11] 101% | [12] 99.2% | [13] 97.3% | [14] 86.1% | [15] 103% | [16] 114% | [17] 106%

O=C1Nc2ccc(Br)cc2C1=N/C=c1\[nH]c(=O)/c(=C/c2ccc(Cl)cc2)s1
inactive: [1] 81.6% | [2] 98.2% | [3] 93.6% | [4] 106% | [5] 108% | [6] 91.4% | [7] 105% | [8] 100% | [9] 104% | [10] 80% | [11] 99.8% | [12] 104% | [13] 104% | [14] 86.6% | [15] 87.9% | [16] 118% | [17] 107%
